{"source": "PubChem BioAssay (NCATS)", "note": "Calls of active or inactive are those of the source. Calls follow the shape of the dose curve; as a rule, active = well fitted curve in the direction sought with a large enough effect; inconclusive = small, poorly fitted or top-dose-only effect, or another doubt; inactive = no such curve, though single readings can be large or run the other way.", "data": [{"assay": "Cellular Toxicity (caspase-3) BJ (AID 658);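 also: 0% = DMSO basal and 100% = 10 µM staurosporine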", "conditions": "BJ fibroblasts, luminescence; Potency: caspase-3 activation; series mostly up to 91.7 µM; caspase-3 activation: at the top concentration", "from_the_text": "NIH Chemical Genomics Center [NCGC]\nNIH Molecular Libraries Screening Centers Network [MLSCN]\nNational Institutes of Environmental Health Sciences [NIEHS]\nNational Toxicology Program [NTP]\nWe have developed a 1536-well cell-based assay for quantitative high throughput screening (qHTS) against a number of cell lines to determine in vitro caspase 3/7 activity of small molecules. This particular assay uses BJ cell line which is derived from normal human foreskin fibroblast.\nNCGC Assay Protocol Summary:\nThe Caspase-Glo 3/7 assay (Promega) is a homogeneous method to measure caspase-3 and caspase-7 activities in cultured cells. The quantitation of caspase 3/7 activity is based on the cleavage of a peptide-aminoluciferin substrate. After caspase cleaves the substrate the free aminoluciferin is liberated and serves as the substrate of luciferase, which generates the light. The luminescent signal is proportional to amount of caspase 3/7 activity present.\nUsing the Caspase-Glo 3/7 assay, the amount of caspase 3/7 activity was measured in the BJ cell line with complete culture medium following compound treatment for 16 hours. The assay was performed in opaque white 1536-well plates. In the screen, staurosporine and tamoxifen were used as positive controls. Library compounds were measured for their ability to cause the activation of caspase 3/7 in the cell line, as reflected by an increase in luminescence signal, in a concentration-dependent manner. Data were normalized to the controls for basal activity (DMSO only) and 100% stimulation (10 uM staurosporine). AC50 values were determined from concentration-response data modeled with the standard Hill equation.\nqHTS protocol for caspase 3/7 assay in the BJ cells\n[Step] [Parameter] [Value] [Description]\n1. Reagent; 5 uL; 1000 the BJ cells/well\n2. Time; 5 hr; 37 °C incubation\n4. Controls; 23 nL; Tamoxifen 0.23 uM to 100 uM & staurosporine 1.4 pM to 100 uM\n5. Time; 16 hr; 37 °C incubation\n6. Reagent; 5 uL; Caspase-Glo 3/7 reagent\n7. Time; 1 hr; Room Temperature\n8. Detection; Luminescence; Viewlux plate reader\nKeywords: caspase 3/7, apoptosis, the BJ cell line, luminescence, NTPHTS, NTPHTS_NCGC, NIEHS, EPA, DSSTox, MLSMR, MLSCN, NIH Roadmap, qHTS, NCGC", "values": [{"smiles": "Nc1ccc(N)c(Cl)c1", "caspase-3 activation": "-0.943% (inactive)"}, {"smiles": "Cc1ccc2ccc3cccc4ccc1c2c34", "caspase-3 activation": "-0.51% (inactive)"}, {"smiles": "CCCC(=O)OC(=O)CCC", "caspase-3 activation": "1.3% (inactive)"}, {"smiles": "CC(=O)OCc1ccc2c(c1)OCO2", "caspase-3 activation": "-1.67% (inactive)"}, {"smiles": "Oc1c(Cl)cc(Cl)c(Cl)c1Cl", "caspase-3 activation": "-2.66% (inactive)"}, {"smiles": "CCN(CC)c1ccc2c(C)cc(=O)oc2c1", "caspase-3 activation": "-0.599% (inactive)"}, {"smiles": "O=CC(=O)c1ccccc1", "caspase-3 activation": "0.231% (inactive)"}, {"smiles": "Nc1cc([N+](=O)[O-])ccc1O", "caspase-3 activation": "1.37% (inactive)"}, {"smiles": "O=[N+]([O-])c1ccccc1Nc1ccccc1", "caspase-3 activation": "-0.573% (inactive)"}, {"smiles": "Nc1cc(C(=O)O)c(O)c(S(=O)(=O)O)c1", "caspase-3 activation": "-1.79% (inactive)"}, {"smiles": "CC/C=C/C/C=C/C/C=C/CCCCCCCC(=O)OCC", "caspase-3 activation": "0.295% (inactive)"}, {"smiles": "Cc1ccc(S(N)(=O)=O)cc1", "caspase-3 activation": "0.448% (inactive)"}, {"smiles": "CCNC(=S)NCC", "caspase-3 activation": "-0.108% (inactive)"}, {"smiles": "Cc1cc(=O)oc2cc(O)cc(O)c12", "caspase-3 activation": "-1.12% (inactive)"}, {"smiles": "Cc1ccc(O)c(N)c1", "caspase-3 activation": "-1.17% (inactive)"}, {"smiles": "CCCCNCC", "caspase-3 activation": "-0.467% (inactive)"}, {"smiles": "CC(=O)c1ccc(Cl)c(Cl)c1Cl", "caspase-3 activation": "-0.781% (inactive)"}, {"smiles": "CCc1ccc(C(c2ccc(CC)cc2)C(Cl)Cl)cc1", "caspase-3 activation": "0.859% (inactive)"}, {"smiles": "C=CC(=O)OCCCCCCOC(=O)C=C", "caspase-3 activation": "21.6% (inactive)"}, {"smiles": "Cc1ccc(N)cc1[N+](=O)[O-]", "caspase-3 activation": "0.667% (inactive)"}, {"smiles": "C=Cc1cccc(C)c1", "caspase-3 activation": "0.225% (inactive)"}, {"smiles": "Oc1cc2c(cc1O)[C@H]1c3ccc(O)c(O)c3OC[C@@]1(O)C2", "caspase-3 activation": "-3.21% (inactive)"}, {"smiles": "C1CCCNCC1", "caspase-3 activation": "-1.1% (inactive)"}, {"smiles": "CCCCCCCCOc1ccc(C(=O)O)cc1", "caspase-3 activation": "-2.58% (inactive)"}, {"smiles": "Cc1c2ccccc2c(C)c2c1ccc1ccccc12", "caspase-3 activation": "0.879% (inactive)"}, {"smiles": "NC(=O)Nc1nc2ccccc2[nH]1", "caspase-3 activation": "-0.217% (inactive)"}, {"smiles": "C=C(C#N)C(=O)OCC", "caspase-3 activation": "-1.66% (inactive)"}, {"smiles": "O=C(OCC1CO1)C1CCCCC1C(=O)OCC1CO1", "note": "(stereo not given)", "caspase-3 activation": "3.32% (inactive)"}, {"smiles": "CCCCC(CC)COCCCN", "note": "(stereo not given)", "caspase-3 activation": "2.01% (inactive)"}, {"smiles": "CCN(CC)c1ccc(N)cc1", "caspase-3 activation": "-0.749% (inactive)"}, {"smiles": "CC(C)OCC1CO1", "note": "(stereo not given)", "caspase-3 activation": "-0.0428% (inactive)"}, {"smiles": "Oc1cc(Cl)cc(Cl)c1Cl", "caspase-3 activation": "0.958% (inactive)"}, {"smiles": "CCCCC(CC)COC(=O)COc1ccc(Cl)cc1Cl", "note": "(stereo not given)", "caspase-3 activation": "-0.475% (inactive)"}, {"smiles": "Brc1cc(Oc2cc(Br)c(Br)c(Br)c2Br)c(Br)c(Br)c1Br", "caspase-3 activation": "2.13% (inactive)"}, {"smiles": "CCCCOC(=O)COc1ccc(Cl)cc1Cl", "caspase-3 activation": "0.797% (inactive)"}, {"smiles": "O=Nc1ccc(Nc2ccccc2)cc1", "caspase-3 activation": "-4.92% (inactive)"}, {"smiles": "CCC(Cl)CC(Cl)C(Cl)C(Cl)C(Cl)C(C)Cl", "note": "(stereo not given)", "caspase-3 activation": "0.284% (inactive)"}, {"smiles": "S=C(NC1CCCCC1)NC1CCCCC1", "caspase-3 activation": "0.814% (inactive)"}, {"smiles": "Cc1cc2nc(N)sc2cc1C", "caspase-3 activation": "-8.71% (inactive)"}, {"smiles": "Cc1cccnc1", "caspase-3 activation": "-1.44% (inactive)"}]}]}
